Experimental data from the supplement of paper PMC4840960.

These compounds were tested on E18 rat cortical neuron-glia co-culture (assay: myelination (MBP fiber length per Olig2+ nucleus), % of 1 µM DAPT response (DMSO = 0) (% of DAPT); higher = more myelination, active = 50 or more). Details: 1 µM; treatment time: 8 days (DIV5-DIV13).
Method in brief: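 Primary E18 rat cortical co-cultures (papain-dissociated, 20,000 cells/well on poly-d-lysine/laminin 96-well plates) received library compounds at 1 or 5 µM in myelination medium from DIV5 to DIV13. Cells were fixed in 4 % paraformaldehyde and immunostained for MBP and Olig2 with DAPI, and four 10X fields per well in duplicate wells were analysed. Myelination was continuous straight MBP fiber length per Olig2+ nucleus, normalised to 0.1 % DMSO (0) and a 1 µM positive control (100).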

myelination, 68.5:
Nc1nc(N)c2nc(-c3ccccc3)c(N)nc2n1 [Triamterene]

myelination, inactive:
CC(C)c1ccc2oc3nc(N)c(C(=O)O)cc3c(=O)c2c1 [Amlexanox] -13.2, CO/N=C(\C(=O)N[C@@H]1C(=O)N2C(C(=O)O)=C(COC(C)=O)CS[C@H]12)c1csc(N)n1 [Cefotaxime] -9.49, Cc1ccc(Cl)c(Nc2ccccc2C(=O)O)c1Cl [Meclofenamic acid] -26, CCCCCCNC(=O)n1cc(F)c(=O)[nH]c1=O [Carmofur] -30.6, CN1CCC(=C2c3ccccc3CCc3sccc32)CC1 [Pizotyline] -41, COc1cc2nc(N3CCN(C(=O)C4COc5ccccc5O4)CC3)nc(N)c2cc1OC (centres undefined) [Doxazosin] -45.2, CC(=O)NS(=O)(=O)c1ccc(N)cc1 [Sulfacetamide] -10.6, C#C[C@]1(O)CC[C@H]2[C@@H]3CCC4=CC(=O)CC[C@@H]4[C@H]3CC[C@@]21C [Norethindrone] -8.89, CCCNC(=O)NS(=O)(=O)c1ccc(Cl)cc1 [Chlorpropamide] -30.5, COc1cc(C[C@@H](CO)[C@H](CO)Cc2ccc(O)c(OC)c2)ccc1O [Secoisolariciresinol] -4.03, O=C1CC2(CCCC2)CC(=O)N1CCNCC1COc2ccccc2O1 (centres undefined) [Binospirone] -14.3, O=c1cnn([C@@H]2O[C@H](CO)[C@@H](O)[C@H]2O)c(=O)[nH]1 [Azauridine] -6.45, C[N+]1(C)CCC(OC(=O)C(O)(c2ccccc2)C2CCCC2)C1 (centres undefined) [Glycopyrrolate] -12.1, CCCCC(=O)O[C@H]1CC[C@H]2[C@@H]3CCc4cc(O)ccc4[C@H]3CC[C@]12C [Estradiol valerate] 1.8, CC1=C(CC(=O)O)c2cc(F)ccc2/C1=C\c1ccc([S+](C)[O-])cc1 (centres undefined) [Sulindac] -5.43, CS(N)(=O)=O [Methanesulfonamide] -10.9, COc1ccc(-c2oc3c(CC=C(C)C)c(O[C@@H]4O[C@H](CO)[C@@H](O)[C@H](O)[C@H]4O)cc(O)c3c(=O)c2O[C@@H]2O[C@@H](C)[C@H](O)[C@@H](O)[C@H]2O)cc1 [Icariin] -14.4, CN(CCO)CC(O)Cn1cnc2c1c(=O)n(C)c(=O)n2C (centres undefined) [Jupal] -7.05, COc1c(N2CCNC(C)C2)c(F)cc2c(=O)c(C(=O)O)cn(C3CC3)c12 (centres undefined) [Gatifloxacin] -17, CNCCC=C1c2ccccc2CCc2ccccc21 [Nortriptyline] -1.74, Cc1c(O)c(=O)ccn1C [Deferiprone] -11.3, OCCOCCN1CCN(C2=Nc3ccccc3Sc3ccccc32)CC1 [Quetiapine hemifumarate] -10, CCC1=C(C)CN(C(=O)NCCc2ccc(S(=O)(=O)NC(=O)N[C@H]3CC[C@H](C)CC3)cc2)C1=O [Glimepiride] -3.14, COc1ccc(-c2cc(=O)c3c(OC)c(OC)c(OC)c(OC)c3o2)cc1OC [Nobiletin] -36.3, O=C1[C@H](CC[C@H](O)c2ccc(F)cc2)[C@@H](c2ccc(O)cc2)N1c1ccc(F)cc1 [Ezetimibe] -31.2, CCOC(=O)[C@H](CCc1ccccc1)N[C@H]1CCc2ccccc2N(CC(=O)O)C1=O [Benazepril] -15.3, CC(=O)OCC[N+](C)(C)C [Acetylcholine] -17.4, Cc1nc2n(c(=O)c1CCN1CCC(c3noc4cc(F)ccc34)CC1)CCCC2 [Risperidone] -7.71, CCN(CC)CCOC(=O)C1(C2CCCCC2)CCCCC1 [Dicyclomine] -14.3, CCc1oc2ccccc2c1C(=O)c1cc(Br)c(O)c(Br)c1 [Benzbromarone] -8.31, C/C=C1\[C@H]2C=C(C)C[C@]1(N)c1ccc(=O)[nH]c1C2 [Huperzine A] 8.16, O=C(O)c1cccnc1 [Niacin] 9.03, Cc1c(OCC(F)(F)F)ccnc1C[S+]([O-])c1nc2ccccc2[nH]1 (centres undefined) [Lansoprazole] -17.3
